Results published in PubChem BioAssay (NCI).
Compounds without any hit were thinned out: in the full panel of roughly 83,000, 20% have a hit.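 96-well plates, one dose, 48 hours. Percent growth reported; active if below 10.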 Calls of active or inactive are those of the source.

Columns and labels:
Assay in all cases: NCI-60 one-dose screen, 48 h (100 = growth as untreated, 0 = no growth, -100 = all killed)
NCI-H23 lung = system: NCI-H23 lung
NCI-H226 lung = system: NCI-H226 lung
NCI-H322M lung = conditions: 10 µM unless noted
HOP-62 NSCLC = system: HOP-62 NSCLC
NCI-H460 lung = system: NCI-H460 lung
HOP-92 NSCLC = system: HOP-92 NSCLC
NCI-H522 lung = system: NCI-H522 lung
A549/ATCC NSCLC = system: A549/ATCC NSCLC
786-0 renal = system: 786-0 renal
COLO 205 colon = system: COLO 205 colon
DU-145 prostate = system: DU-145 prostate
K-562 leukemia = system: K-562 leukemia
MALME-3M melanoma = system: MALME-3M melanoma
MDA-MB-231 breast = system: MDA-MB-231 breast
RXF 393 renal = system: RXF 393 renal
SF-268 CNS = system: SF-268 CNS
SF-295 CNS = system: SF-295 CNS
SF-539 CNS = system: SF-539 CNS
UACC-257 melanoma = system: UACC-257 melanoma
M14 melanoma = system: M14 melanoma

Measured: growth

COc1ccc(C(=O)/C=C/c2ccc(OCc3cccc(C(F)(F)F)c3)c(OC)c2)cc1OC
active: NCI-H226 lung; 100 µM -12.8% | HOP-62 NSCLC; 100 µM 5.03% | NCI-H460 lung; 100 µM 6.09% | HOP-92 NSCLC; 100 µM -17.4% | NCI-H522 lung; 100 µM -18.5% | 786-0 renal; 100 µM -3.87% | MDA-MB-231 breast; 100 µM -12.9% | RXF 393 renal; 100 µM -13%
inactive: NCI-H23 lung; 10 µM 69.9% | NCI-H23 lung; 100 µM 11.1% | NCI-H226 lung; 10 µM 81.4% | NCI-H322M lung 11.7% [100 µM] | HOP-62 NSCLC; 10 µM 111% | NCI-H460 lung; 10 µM 78.9% | HOP-92 NSCLC; 10 µM 79.4% | NCI-H522 lung; 10 µM 53.8% | A549/ATCC NSCLC; 10 µM 73.1% | A549/ATCC NSCLC; 100 µM 14.9% | 786-0 renal; 10 µM 122% | COLO 205 colon; 10 µM 103% | COLO 205 colon; 100 µM 23.2% | DU-145 prostate; 10 µM 72.7% | DU-145 prostate; 100 µM 19.4% | K-562 leukemia; 10 µM 39.1% | K-562 leukemia; 100 µM 12.2% | MALME-3M melanoma; 10 µM 97.7% | MALME-3M melanoma; 100 µM 23.5% | MDA-MB-231 breast; 10 µM 79.9% | RXF 393 renal; 10 µM 97.7% | SF-268 CNS; 10 µM 86.4% | SF-268 CNS; 100 µM 14.6% | SF-295 CNS; 10 µM 98.2% | SF-295 CNS; 100 µM 21.7% | SF-539 CNS; 10 µM 103% | SF-539 CNS; 100 µM 12% | UACC-257 melanoma; 10 µM 93.9% | UACC-257 melanoma; 100 µM 28.7% | M14 melanoma; 10 µM 85.3% | M14 melanoma; 100 µM 35.4%

O=C(/C=C/c1cccc(Oc2ccc(Cl)cc2)c1)c1ccccc1
inactive: NCI-H23 lung; 10 µM 90.8% | NCI-H226 lung; 10 µM 104% | HOP-62 NSCLC; 10 µM 98.5% | NCI-H460 lung; 10 µM 97.3% | HOP-92 NSCLC; 10 µM 111% | NCI-H522 lung; 10 µM 89.2% | A549/ATCC NSCLC; 10 µM 96.2% | 786-0 renal; 10 µM 91.3% | COLO 205 colon; 10 µM 104% | DU-145 prostate; 10 µM 95.3% | K-562 leukemia; 10 µM 31.6% | MALME-3M melanoma; 10 µM 102% | MDA-MB-231 breast; 10 µM 113% | RXF 393 renal; 10 µM 101% | SF-268 CNS; 10 µM 101% | SF-295 CNS; 10 µM 94.9% | SF-539 CNS; 10 µM 99.8% | UACC-257 melanoma; 10 µM 101%
active: NCI-H23 lung; 100 µM -57.9% | NCI-H226 lung; 100 µM -63.2% | NCI-H322M lung -73% [100 µM] | HOP-62 NSCLC; 100 µM -80.5% | NCI-H460 lung; 100 µM -76.6% | HOP-92 NSCLC; 100 µM -90.7% | NCI-H522 lung; 100 µM -64.6% | A549/ATCC NSCLC; 100 µM -75.7% | 786-0 renal; 100 µM -88.9% | COLO 205 colon; 100 µM -71% | DU-145 prostate; 100 µM -98.4% | K-562 leukemia; 100 µM -29% | MALME-3M melanoma; 100 µM -85.2% | MDA-MB-231 breast; 100 µM -61.9% | RXF 393 renal; 100 µM -68.2% | SF-268 CNS; 100 µM -78.3% | SF-295 CNS; 100 µM -95.3% | SF-539 CNS; 100 µM -92.3% | UACC-257 melanoma; 100 µM -86.8%
